Outcome and AC50 data for seven compounds are collected here from PubChem BioAssay (EPA / NIEHS).

Experiment [1] is described as follows: Tanguay_ZF_120hpf_NC_legacy: (Legacy) Oregon State University Tanguay Lab 120 Hour Post-fertilization zebrafish Assay for Notochord and Tail Malformation (AID 2283656). An outline of the steps:
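Binary scoring of notochord distortion by brightfield microscopy; embryos dying were not scored. Wild-type Tropical 5D embryos, chorion removed, exposed singly and statically from 6 to 120 hpf, 28C, sealed, 0.64% DMSO.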

Read-out in experiment [2]: solute carrier (SLC10A1), SLC10A1 (gene 6554)
The experiment can be described thus: LTEA_HepaRG_SLC10A1: Life Technologies and Expression Analysis (LTEA) Assay for solute carrier (SLC10A1) using HepaRG (AID 2283657; active means hit-call score of the fitted dose curve at least 0.9, where 1 is the maximum; inactive means score below 0.9). To be noted: mRNA level, 48 h; actives raise or lower the signal. A digest of the protocol:
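Cryopreserved HepaRG cells are thawed, plated and cultured 48 h; medium is then switched to serum-free induction medium and chemicals added (8 points, max 100 uM, 0.5% DMSO). After 48 h, RNA is isolated and SLC10A1 quantified by qRT-PCR.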

Read-out in experiment [3]: matrix metalloproteinase-1 (MMP1), MMP1 (gene 4312)
Briefly: LTEA_HepaRG_MMP1: Life Technologies and Expression Analysis (LTEA) Assay for matrix metalloproteinase-1 (MMP1) using HepaRG (AID 2283658; active means hit-call score of the fitted dose curve at least 0.9, where 1 is the maximum; inactive means score below 0.9). As to conditions: mRNA level, 48 h; actives raise or lower the signal. A digest of the protocol:
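HepaRG, ~100,000 cells/well, 48 h pre-culture; serum-free induction medium; test chemical 8 conc (max 100 uM, half-log), duplicate, 48 h; 0.5% DMSO; qRT-PCR MMP1, housekeeping-normalized; gain/loss fit vs DMSO.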

Read-out in experiment [4]: Broad substrate specificity ATP-binding cassette transporter ABCG2 (Homo sapiens) (UniProt Q9UNQ0)
The experiment can be described thus: CLD_ABCG2_6hr: CellzDirect (CLD) Gene Expression Assay for ABC Transporter (ABCG2) at 6 hours (AID 2283660). An outline of the steps: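 ABCG2 mRNA induction measured by qNPA chemiluminescence in human primary hepatocyte cultures, 6 h post-dose. Chemicals tested at several concentrations against a 0.2% DMSO vehicle; positive-direction fit relative to DMSO.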

Read-out in experiment [5]: alkyl and aryl transferase (GSTA2), GSTA2 (gene 2939)
The experiment can be described thus: CLD_GSTA2_6hr: CellzDirect (CLD) Gene Expression Assay for alkyl and aryl transferase (GSTA2) at 6 hours (AID 2283666). A digest of the protocol: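 GSTA2 transcript induction at 6 h, quantified by nuclease protection (qNPA) with chemiluminescent detection, in human liver primary hepatocytes exposed to several compound concentrations with 0.2% DMSO as baseline; phase-contrast morphology annotated apparent cytotoxicity.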

Experiment [6] is described as follows: Tanguay_ZF_120hpf_TR_legacy: (Legacy) Oregon State University Tanguay Lab 120 Hour Post-fertilization zebrafish Assay for Touch Response (AID 2283667). An outline of the steps:
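Readout is presence or absence of touch response in 120 hpf zebrafish larvae, assessed by brightfield observation after continuous static exposure at 28C. Final vehicle was 0.64% (vol/vol) DMSO.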

Read-out in experiment [7]: organic anion transporter (SLCO1B1), SLCO1B1 (gene 10599)
Briefly: CLD_SLCO1B1_6hr: CellzDirect (CLD) Gene Expression Assay for organic anion transporter (SLCO1B1) at 6 hours (AID 2283668).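 Further: active means mRNA induction above DMSO baseline.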 A digest of the protocol: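 SLCO1B1 mRNA induction measured 6 h after dosing by quantitative nuclease protection with chemiluminescent read-out, in human primary hepatocyte cultures given chemicals at several concentrations (vehicle 0.2% DMSO). Increase over DMSO baseline fitted; morphology-based cytotoxicity annotated yes/no.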

Read-out in experiment [8]: sulfotransferase (SULT2A), SULT2A1 (gene 6822)
Briefly: CLD_SULT2A_6hr: CellzDirect (CLD) Gene Expression Assay for sulfotransferase (SULT2A) at 6 hours (AID 2283669).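 Further: hits raise transcript level above the DMSO vehicle baseline.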 A digest of the protocol: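 Measured 6 h after dosing, SULT2A1 mRNA in human hepatocyte lysates was quantified by S1 nuclease protection with chemiluminescent detection. Increases fitted against 0.2% DMSO vehicle baseline; phase-contrast cytotoxicity recorded yes/no.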

Read-out in experiment [9]: Cytochrome P450 (CYP24A1_1), CYP24A1 (gene 1591)
The experiment can be described thus: LTEA_HepaRG_CYP24A1_1: Life Technologies and Expression Analysis (LTEA) Assay for Cytochrome P450 (CYP24A1_1) using HepaRG (AID 2283671; active means hit-call score of the fitted dose curve at least 0.9, where 1 is the maximum; inactive means score below 0.9). As to conditions: mRNA level, 48 h; actives raise or lower the signal. A digest of the protocol: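 Cultures of human HepaRG were treated in duplicate for 48 h (0.5% DMSO vehicle, highest dose 100 uM). CYP24A1 mRNA by qRT-PCR, normalized to ACTB, GAPDH, POLR2A.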

Read-out in experiment [10]: glucuronosyltransferase (UGT1A1), UGT1A1 (gene 54658)
Briefly: CLD_UGT1A1_6hr: CellzDirect (CLD) Gene Expression Assay for glucuronosyltransferase (UGT1A1) at 6 hours (AID 2283672). A digest of the protocol:
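UGT1A1 mRNA induction, read by quantitative nuclease protection assay, 6 h after dosing primary human hepatocytes (two donors, 0.2% DMSO vehicle). Gain of signal fitted relative to vehicle.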

Read-out in experiment [11]: xenobiotic metabolism (CYP1A1), CYP1A1 (gene 1543)
Briefly: CLD_CYP1A1_24hr: CellzDirect (CLD) Gene Expression Assay for xenobiotic metabolism (CYP1A1) at 24 hours (AID 2283673).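 Further: CYP1A1 mRNA level by quantitative nuclease protection with chemiluminescence.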 A digest of the protocol:
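Transcript levels were read at 24 h by qNPA chemiluminescence in human liver primary cells. Cells got daily fresh dosing at multiple concentrations (vehicle 0.2% DMSO). Induction fitted upward against DMSO; phase-contrast cytotoxicity annotated.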

Read-out in experiment [12]: ABC Transporter (ABCB11), ABCB11 (gene 8647)
The experiment can be described thus: CLD_ABCB11_6hr: CellzDirect (CLD) Gene Expression Assay for ABC Transporter (ABCB11) at 6 hours (AID 2283675).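 Further: hits raise ABCB11 mRNA level so AC50 marks induction.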 An outline of the steps: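 Read-out was ABCB11 mRNA gain of signal by quantitative nuclease protection assay, relative to 0.2% DMSO vehicle, 6 h post-dose. Cells were primary human hepatocytes from two donors, treated across multiple concentrations; phase-contrast cytotoxicity noted yes/no.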

Read-out in experiment [13]: ABC Transporter (ABCB1), ABCB1 (gene 5243)
The experiment can be described thus: CLD_ABCB1_6hr: CellzDirect (CLD) Gene Expression Assay for ABC Transporter (ABCB1) at 6 hours (AID 2283659).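 Further: hits raise ABCB1 transcript above the DMSO vehicle baseline.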 A digest of the protocol:
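ABCB1 transcript measured by quantitative nuclease protection assay, chemiluminescent read-out, 6 h after dosing human hepatocyte cultures (0.2% DMSO vehicle, daily redosing). Activity fitted as increase over DMSO baseline; cytotoxicity flagged by phase-contrast morphology.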

In experiment [14] the test system is Thyroperoxidase (TPO), gene 54314. The experiment can be described thus: CCTE_Simmons_AUR_rTPO: CCTE's Amplex UltraRed Assay for Thyroperoxidase (TPO) Inhibition, Simmons Lab (AID 2283662).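 On AC50: potency for loss of signal meaning inhibition of peroxidase activity.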 A digest of the protocol:
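Rat thyroid microsomes (5 ug protein) with 25 uM Amplex UltraRed and 300 uM H2O2 in 200 mM phosphate buffer, 30 min at 37C in dark; fluorescence 544/590 nm. Eight concentrations, 5 nM–87.5 uM final, 0.5% DMSO, triplicate biological replicates.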

Experiment [15] in a line: CCTE_Simmons_CellTiterGLO_HEK293T: Viability Assessment in CCTE's Assays for Thyroperoxidase (TPO) Inhibition, Simmons Lab (AID 2283665).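 On AC50: cells exposed to compound for 24 h before readout; actives reduce ATP signal below DMSO vehicle meaning cytotoxicity.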 An outline of the steps: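 Cells were seeded overnight, then exposed to an eight-point series up to 87.5 uM final for 24 hours. CellTiter-Glo reagent was added and luminescence read after 20 min, giving ATP-based viability versus DMSO.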
A general note: Cellular ATP, detected with luciferase, serves as a proxy for viable cell number.

Read-out in experiment [16]: xenobiotic metabolism (CYP1A1), CYP1A1 (gene 1543)
Briefly: CLD_CYP1A1_6hr: CellzDirect (CLD) Gene Expression Assay for xenobiotic metabolism (CYP1A1) at 6 hours (AID 2283661).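 Further: potency for transcript induction above DMSO vehicle baseline.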 An outline of the steps: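 Read-out 6 h post-dose: qNPA chemiluminescent quantitation of transcript induction against 0.2% DMSO. Cells were cultured primary human hepatocytes from two separate donor preparations; phase-contrast morphology annotated apparent cytotoxicity.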

The nature of experiment [17]: CLD_ACTIN_6hr: CellzDirect (CLD) Gene Expression Assay for Baseline Control (Actin) at 6 hours (AID 2283676).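 Further: active means increased actin mRNA relative to DMSO vehicle.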 An outline of the steps: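 Baseline actin transcript level measured by qNPA (S1 nuclease protection, chemiluminescence) in human hepatocyte cultures 6 h after chemical exposure; 0.2% DMSO vehicle as reference, cytotoxicity noted from morphology.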
A short description of experiment [18]: CLD_ACTIN_24hr: CellzDirect (CLD) Gene Expression Assay for Baseline Control (Actin) at 24 hours (AID 2283670). A digest of the protocol:
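This 24 h qNPA (S1 nuclease protection, chemiluminescence) actin transcript readout in cultured human liver primary cells serves as baseline control. Signal is fitted upward relative to 0.2% DMSO; chemicals tested at multiple concentrations across two donor preparations.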

Read-out in experiment [19]: Cytochrome P450 2B6 (Homo sapiens) (UniProt P20813)
Briefly: CLD_CYP2B6_6hr: CellzDirect (CLD) Gene Expression Assay for xenobiotic metabolism (CYP2B6) at 6 hours (AID 2283677).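 Further: actives raise CYP2B6 transcript above DMSO baseline so AC50 marks an inducer.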 An outline of the steps:
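CYP2B6 transcript levels, read by chemiluminescent qNPA, were fitted for increase versus DMSO baseline; cultured human liver hepatocytes from two donor preparations were harvested 6 h after exposure to test chemicals at multiple concentrations.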

Each structure is given as a SMILES string. Results filed as inconclusive are left out. The source made the active and inactive calls. How the source made its calls, unless noted: active means hit-call score of the fitted dose curve at least 0.9, where 1 is the maximum; inconclusive means response in the unintended direction; inactive means score below 0.9.

Sequence of Broad substrate specificity ATP-binding cassette transporter ABCG2 (Homo sapiens) (Q9UNQ0 whole entry, looked up): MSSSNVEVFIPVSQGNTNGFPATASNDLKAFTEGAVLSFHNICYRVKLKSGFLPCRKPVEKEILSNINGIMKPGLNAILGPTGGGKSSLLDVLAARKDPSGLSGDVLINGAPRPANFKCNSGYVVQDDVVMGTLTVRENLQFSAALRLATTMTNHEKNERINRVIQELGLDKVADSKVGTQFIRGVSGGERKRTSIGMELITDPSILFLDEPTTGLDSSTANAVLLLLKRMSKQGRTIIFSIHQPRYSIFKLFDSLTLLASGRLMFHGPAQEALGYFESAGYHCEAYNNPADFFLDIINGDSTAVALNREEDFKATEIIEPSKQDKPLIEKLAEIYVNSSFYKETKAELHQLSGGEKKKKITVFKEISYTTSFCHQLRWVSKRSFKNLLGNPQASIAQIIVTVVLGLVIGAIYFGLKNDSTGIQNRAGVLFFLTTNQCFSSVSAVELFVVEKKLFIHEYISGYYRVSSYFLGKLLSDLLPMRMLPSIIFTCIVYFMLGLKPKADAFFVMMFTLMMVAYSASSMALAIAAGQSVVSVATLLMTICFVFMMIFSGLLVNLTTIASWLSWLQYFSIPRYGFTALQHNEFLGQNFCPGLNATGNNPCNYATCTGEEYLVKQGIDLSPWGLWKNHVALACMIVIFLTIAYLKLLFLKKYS

As a reminder, the AC50 is the concentration at which the activity in the assay is half-maximal. For `CC(COc1ccc(Oc2ccccc2)cc1)Oc1ccccn1` (stereo not drawn), the compound was classed as inactive in experiment [1], in [3], in experiment [4], in [5], in experiment [6] and in [7]. Besides, the call in [8], in experiment [9], in [10], in experiment [11] and in experiment [12] was inactive. Further, the AC50 in experiment [2] is 27.9 µM (active).
As for `CCOP(=O)(OCC)Oc1cc(C)nc(C(C)C)n1`, the outcome in [1], in experiment [13], in experiment [4], in experiment [6], in [7] and in experiment [8] was inactive. Besides, the outcome in [10], in experiment [11] and in experiment [12] was inactive.
Regarding `CCOP(=O)(SC(C)CC)N1CCSC1=O` (stereo not drawn), the outcome in experiment [1], in [4], in [15], in [6], in [7] and in experiment [10] was inactive. In addition, the compound was called inactive in experiment [12]. In addition, the AC50 in experiment [14] is 43.8 µM (active).
Regarding `CCOP(=S)(OCC)Oc1cc(C)nc(C(C)C)n1`, the result in experiment [1], in experiment [4], in experiment [5], in experiment [6], in experiment [7] and in experiment [8] was inactive. The compound was classed as inactive in experiment [10], in experiment [12] and in experiment [17]. For the same compound, the AC50 is 0.682 µM (active) in [16], 14.4 µM (active) in experiment [14], 83.2 µM (active) in experiment [15] and 6.62 µM (active) in experiment [11].
As to `CC1(C(=O)Nc2ccc(O)c(Cl)c2Cl)CCCCC1`, the compound was called inactive in experiment [1], in experiment [2], in experiment [3], in [4], in experiment [14] and in experiment [5]. Besides, the call in [6], in experiment [18], in experiment [9], in experiment [10], in experiment [12] and in experiment [19] was inactive. Also, the AC50 in experiment [15] was 82.2 µM (active).
In the case of `COP(=O)(OC)SCn1c(=O)oc2cc(Cl)cnc21`, the compound was called inactive in experiment [1], in [4], in [15], in [5], in [6] and in experiment [8]. Further, the compound was classed as inactive in experiment [11] and in experiment [12]. In addition, the AC50 in experiment [14] is 7.84 µM (active).
As to `CCOP(=S)(OCC)Oc1ccc2c(C)c(Cl)c(=O)oc2c1`, the compound was classed as inactive in experiment [1], in experiment [3], in experiment [4], in experiment [15], in experiment [5] and in [6]. Also, the compound was classed as inactive in [8], in experiment [18], in [9], in [10] and in experiment [12]. The AC50 in experiment [2] was 70.7 µM (active); in experiment [14], 38.5 µM (active); in experiment [19] it was 1.44 µM (active).
